{"source": "PubChem BioAssay (NCI)", "note": "About 83,000 compounds went through this panel and 20% of them were active in at least one assay; those are over-represented in the sample as a whole.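 Assay: single dose, 48 h. Readout: percent growth (0 = no net growth; negative = cell death). Active: <10.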 Values without a mark were called inactive. The source made the active and inactive calls.", "data": [{"test_system": "MDA-MB-468 breast", "experiment": "NCI-60 one-dose screen, 48 h (100 = growth as untreated, 0 = no growth, -100 = all killed)", "settings": "10 µM", "values": [{"smiles": "O=C(Nc1cccc(C(F)(F)F)c1)c1cncc(C#Cc2cnc3cccnn23)c1", "growth": "47.8%"}, {"smiles": "CCOc1ccc(/C=N/NC(=O)Cn2nc(Cc3ccccc3)c3onc(C)c3c2=O)cc1", "growth": "-7.05% (active)"}, {"smiles": "COc1cc(/C=C/C(=O)c2ccc(C(F)(F)F)cc2)ccc1Oc1nc(Nc2ccc(F)cc2)nc(N(C)C)n1", "growth": "66.4%"}, {"smiles": "CC(=O)c1cc(C(=O)N2c3ccccc3Sc3ccccc32)n2ccc(C)cc12", "growth": "3.44% (active)"}, {"smiles": "CC1(C)CC[C@]2(C(=O)N3CCOCC3)CC[C@]3(C)C(=CC[C@@H]4[C@@]5(C)CC[C@H](NCO)C(C)(C)[C@@H]5CC[C@]43C)[C@H]2C1", "growth": "-97% (active)"}, {"smiles": "COC[C@@H](CC(C)C)N=C1NC(=O)/C(=C/c2ccc3ncsc3c2)N1", "growth": "-17.8% (active)"}, {"smiles": "CN1CCN(Cc2ccc(C(=O)Nc3cccc(Nc4ccc5c(O)cccc5n4)c3)cc2C(F)(F)F)CC1", "growth": "-92.7% (active)"}, {"smiles": "O=C(Nc1nc2ccc([N+](=O)[O-])cc2s1)Nc1ccccc1I", "growth": "-25.8% (active)"}, {"smiles": "CN1CCCN(Cc2ccc(C(=O)Nc3cccc(Nc4ccc5cc(O)ccc5n4)c3)cc2C(F)(F)F)CC1", "growth": "5.76% (active)"}, {"smiles": "COc1ccc(N2N=C(c3ccc4c(c3)OCCO4)CC2c2cccc(NC(=O)CCCNS(=O)(=O)c3ccc(F)cc3)c2)cc1", "note": "(configuration not stated)", "growth": "60.8%"}, {"smiles": "CC(=O)Nc1ccc(-n2cnc3cc(-c4ccc(O)cc4)ccc32)cc1F", "growth": "-12.3% (active)"}, {"smiles": "O=C1NC(=NC2CCCCCC2)N/C1=C\\c1ccc2ncoc2c1", "growth": "-3.48% (active)"}, {"smiles": "COC1=C[C@@]23CCC(=O)N2CCc2cc4c(cc2[C@H]3[C@H]1OC(=O)C(C)(C)O)OCO4", "growth": "91.5%"}, {"smiles": "CCN1CCN(Cc2ccc(C(=O)Nc3cccc(-c4cn(-c5ccc6oc(=O)ccc6c5)nn4)c3)cc2C(F)(F)F)CC1", "growth": "-82.4% (active)"}, {"smiles": "CN1C(=O)N(C)C2SC(N/N=C/c3cccs3)=NC21", "note": "(configuration not stated)", "growth": "-22.8% (active)"}, {"smiles": "CC(=O)Nc1ccc(-c2cn(-c3cccc(C(=O)Nc4cc(CN5CCOCC5)cc(C(F)(F)F)c4)c3)nn2)cn1", "growth": "-92.1% (active)"}, {"smiles": "Cc1cc(C)cc(Oc2cccc(-c3c(C)nnn3C3CCN(CCN(C)C)CC3)n2)c1", "growth": "-20.2% (active)"}, {"smiles": "CC1=C(c2cc(-c3ccc(Cl)cc3)c(C#N)c(N)n2)C(c2ccccc2)NC(=S)N1", "note": "(configuration not stated)", "growth": "35%"}, {"smiles": "Cc1ccc(-c2nc3ccc(C(=O)N=Nc4c(O)[nH]c5ccc(Br)cc45)cc3[nH]2)cc1", "growth": "62.5%"}, {"smiles": "O=C(Nc1ccc(I)cc1F)c1cc(-c2ccc(F)cc2F)ccc1O", "growth": "-26.8% (active)"}, {"smiles": "CN1CCc2c(sc3ncnc(N/N=C/c4ccc5ccccc5c4)c23)C1", "growth": "42%"}, {"smiles": "COc1cc2c3c(n(CCCN4CCOCC4)c(=O)c2cc1OC)-c1nc2c(cc1C3=O)OCO2", "growth": "-29% (active)"}, {"smiles": "Cn1c(O)c(N=Nc2nc(-c3cc4ccccc4oc3=O)cs2)c2cc(Br)ccc21", "growth": "41.8%"}, {"smiles": "COc1ccc(CCN2C(=O)/C(=C/c3csc(C#N)n3)SC2=S)cc1OC", "growth": "-80.6% (active)"}, {"smiles": "COc1ccc2c3nc4cc(C)c(C)cc4nc3n(CCN(C)C)c2c1", "growth": "-10.9% (active)"}, {"smiles": "C=C1CCC2C3(C)COC(c4c(F)cccc4F)OC3CCC2(C)C1CC(O)C1=CCOC1=O", "note": "(configuration not stated)", "growth": "66.1%"}, {"smiles": "Cc1cccc2cc(-c3cc(-c4ccccc4)nc(=S)[nH]3)c(Cl)nc12", "growth": "90.6%"}, {"smiles": "COc1ccc(/C=C/C(=O)c2ccc(N3CCN(C)CC3)cc2)c(C(F)(F)F)c1", "growth": "-10.7% (active)"}, {"smiles": "Cc1cccc(NC(=O)CSc2nc3ccc(F)cc3c(=O)n2-c2ccc(Cl)cc2)c1C", "growth": "80.7%"}, {"smiles": "CC1(c2ccccc2)NC(=O)N(CC(=O)Nc2ccc(C(=O)/C=C/C=C/c3ccccc3)cc2)C1=O", "note": "(configuration not stated)", "growth": "3.2% (active)"}, {"smiles": "CCOP(=O)(OCC)O[C@H]1CC[C@]2(C)[C@H]3CC[C@@H]4[C@@H]([C@](C)(O)CCC=C(C)C)CC[C@@]4(C)[C@]3(C)CC[C@H]2C1(C)C", "growth": "-23.3% (active)"}, {"smiles": "COc1cccc(-c2ccnc(/N=C(\\N)Nc3ccc(S(=O)(=O)Nc4nc(C)cc(C)n4)cc3)n2)c1", "growth": "115%"}, {"smiles": "COc1ccc2[nH]c(=O)c(CSc3cccc(N)c3)cc2c1", "growth": "34.7%"}, {"smiles": "C/C(=N\\N=C\\c1ccc(Cl)c([N+](=O)[O-])c1)c1ccc2c(c1)Nc1ccccc1S2", "growth": "-29.3% (active)"}, {"smiles": "COc1cc(-c2nc3cc(Cl)c(Cl)cc3[nH]2)ccc1OCc1nnc(-c2ccc(Br)cc2)o1", "growth": "-10.9% (active)"}, {"smiles": "O/N=C(\\CSc1nnc(-c2c[nH]c3ccccc23)n1-c1ccccc1)c1ccc(Cl)cc1", "growth": "-85.1% (active)"}, {"smiles": "CCOc1ccc(Nc2nc3ccccc3nc2Nc2ccc(OCC)cc2)cc1", "growth": "25.4%"}]}]}
